# Compound activity deposited in PubChem by National Center for Advancing Translational Sciences (NCATS).
# Sampled rows, rich in hits. Any-hit rate of the full collection: about 2.1%.
# FUS yeast rescue – suppressors of FUS proteinopathy in yeast. S. cerevisiae FUS-expressing, growth rescue, OD600, 24 h. Potency, µM (highest dose often 76.6 µM), actives largely listed as activators. 390,000 compounds, 0.24% hits; note: nearly all actives have a fitted effect of over 55% in size
#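 FUS-expressing yeast, raffinose-pregrown, induced in 2% galactose minimal medium at OD 0.005; compounds in a dilution series, 24hr at 30C. Growth restoration read as absorbance at 600 nm. CP55940 positive control, DMSO negative.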
# TDP-43 yeast inh – TDP-43 toxicity inhibition in yeast | TDP-43 expressing yeast growth rescue, BacTiter-Glo, 24 h | Potency, µM (top dose mostly 46.1 µM), actives largely listed as activators | 410,000 compounds, 1.8% hits; note: nearly all actives have a fitted effect of over 50% in size
#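 Luminescence from BacTiter-Glo reports growth of TDP-43-expressing yeast after 24 hr at 30 deg C with compound. Cells were raffinose-pregrown to mid-log, then seeded in galactose medium at OD600=0.02.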
# aSyn rescue – inhibitors of alpha-synuclein toxicity in yeast. Yeast expressing alpha-synuclein, growth rescue, BacTiter-Glo, 24 h. Potency, µM (top dose mostly 46.1 µM), actives largely listed as activators. 370,000 compounds, 0.14% hits; note: nearly all actives have a fitted effect of over 65% in size
#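 Rescue of yeast growth: cells expressing toxic alpha-synuclein, induced in galactose at OD600 0.02, incubated with compound 24 h at 30 C. ATP luminescence quantified growth; inhibitors of toxicity appear as activators.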
# Abeta yeast res – compounds reversing amyloid beta toxicity in yeast | yeast expressing A-beta42, growth rescue, OD600, 48 h; response scale: 0% DMSO, 100% iron-clioquinol control | Potency, µM (series often up to 46.1 µM), usual class: activators | 410,000 compounds, 0.063% hits; note: nearly all actives have a fitted effect of over 55% in size
#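 Growth rescue measured by 600 nm absorbance after 48 h yeast culture at 30 C with compound. Values normalized between DMSO and an equimolar ferric chloride plus clioquinol control.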
# A number is an active result; n = inactive; u = inconclusive; x = no result given; ! = repeats disagree. Calls come from the whole dose curve; as a rule, active = well fitted curve in the direction sought with a large enough effect; inconclusive = small, poorly fitted or top-dose-only effect, or another doubt; inactive = no such curve, though single readings can be large; an effect the other way counts as inactive or inconclusive.
SMILES,FUS yeast rescue,TDP-43 yeast inh,aSyn rescue,Abeta yeast res
CCOc1ccc(CC(=O)Nc2sc(Cc3ccccc3)c(C)c2C(N)=O)cc1OCC,14µM,n,n,n
NS(=O)(=O)c1cccc(NC(=O)COC(=O)c2cc(Cl)ccc2[N+](=O)[O-])c1,n,n,n,n
COc1ccc([C@H](OC)[C@@]2(Cc3ccc(O)cc3)N=C(N)N(C)C2=O)cc1,n,n,n,n
O=C(NCc1ccccc1C(F)(F)F)C1CC(c2ccccc2C(F)(F)F)=NO1 (configuration not stated),n,n,n,n
CC1CN(C(=O)Nc2ccc3snnc3c2)c2ccccc21 (configuration not stated),n,16µM,n,n
Cn1nc(C(=O)NCC2COc3ccccc3O2)c2ccccc2c1=O (configuration not stated),n,20µM,n,n
CCN1CCN(Cc2c(O)ccc3oc(C)c(C(=O)Nc4ccc(OC)c(Cl)c4)c23)CC1,n,n,x,n
C[C@@H]1CCCCO[C@H](CN(C)Cc2ccc(Cl)c(Cl)c2)[C@H](C)CN([C@@H](C)CO)C(=O)c2cc(NC(=O)Nc3ccc(F)cc3)ccc2O1,35.5µM,n,n,n
Nc1nonc1-n1nnc(C(=O)N/N=C/c2cccnc2)c1-c1cccs1,n,n,n,n
N#CC1c2ccccc2-c2ccccc2N1C(=O)c1ccccc1 (configuration not stated),n,28µM,22µM,n
CC1CCCC(C)N1C(=O)CSc1nc2ccccc2s1 (configuration not stated),n,7.9µM,x,n
Cc1cccc(CSc2nnc(-c3ccco3)o2)c1,n,18µM,n,n
CC(=O)NCCC(=O)N1CCc2c([nH]c3ccccc23)C1c1cccc(Cl)c1 (configuration not stated),n,n,n,n
Cc1ccc(NC(=O)Nc2cccs2)c(Cl)c1,n,12.6µM,n,n
O=S(=O)(CCSc1nc2ccccc2s1)c1nc2ccccc2s1,n,2.5µM,n,n
CC1(C)C(c2cccs2)=NC(c2ccccc2)N1O (configuration not stated),n,n,n,n
Cn1c(=O)c(=O)n(C)c2cc(S(=O)(=O)CCC(=O)Nc3ccccc3C(F)(F)F)ccc21,n,n,n,n
CCCCN(C)C(=O)c1ccc2c(c1)N(Cc1cccc(F)c1)C(=O)c1ccccc1S2,u,22.4µM,x,n
Cc1nnsc1C(=O)NC1CCCc2c1cnn2-c1ccccc1F (configuration not stated),n,n,n,n
Cc1c(CN2CCC(n3nccc3NC(=O)C3CC3)CC2)[nH]c2ccccc12,n,n,n,n
O=C(NC(=S)Nc1sc2c(c1C(=O)O)CCCC2)c1ccccc1,n,x,n,n
Cc1c(C(=O)NCCSCc2cccc(C(F)(F)F)c2)cnn1-c1ccc(Cl)cc1,n,u,n,n
O=C(NCC(c1ccccc1)c1ccccc1)c1nn(-c2ccccc2F)nc1CO,n,n,x,n
CC1CCN(C(=O)CSc2nc3ccccc3s2)CC1,x,u,n,n
Cc1cccc(OCC(=O)N2CCN(c3nnc(-c4ccccc4)c4ccccc34)CC2)c1,n,25µM,n,u
SMILES,FUS yeast rescue,TDP-43 yeast inh,aSyn rescue,Abeta yeast res
CN(Cc1ccc(Cl)s1)C(=O)CCl,n,10µM,n,n
Cc1cc(C)nc(Sc2ccc([N+](=O)[O-])cc2[N+](=O)[O-])n1,x,n,n,n
COC(=O)c1ccc2c(=O)n(Cc3ccc(C(=O)NCCCN4CCC(C)CC4)cc3)c(=S)[nH]c2c1,n,x,n,n
CCc1nc(-c2ccccc2O)n(-c2ccccc2)n1,n,14µM,n,n
CC(=O)N1CCN(C(=O)c2ccc(-n3c(C)ccc3C)cc2)CC1,x,n,n,n
O=C(COC(=O)C1CCC1)c1c[nH]c2ccccc12,n,n,n,n
COc1cccc(-c2cn3c(n2)sc2cc(C(=O)NCc4ccccc4F)ccc23)c1,n,u,x,n
Cc1nn(CC(=O)Nc2ccc3c(c2)OCCO3)c(C)c1[N+](=O)[O-],n,6.3µM,n,n
CCOc1ncccc1C(=O)Nc1ccc(Cl)cc1,n,11µM,n,n
O=C(O)CC/C(=C\c1ccccc1[N+](=O)[O-])c1nc2ccccc2s1,n,u,n,n
O=C(NNc1nc2cc3c(cc2s1)OCO3)c1ccccc1,n,n,n,n
CC1CCC2(CC1)CCN(CCCOC(=O)Nc1cccc(C(F)(F)F)c1)C2=O (configuration not stated),n,x,x,x
Cc1cccc(N2CCN(C(=O)CS(=O)(=O)Cc3nc(-c4ccccc4C)oc3C)CC2C)c1 (configuration not stated),u,25µM,x,n
COc1ccc2c(=O)c(N3C(=O)c4ccccc4C3=O)c(C)oc2c1,n,n,n,n
O=CNc1ccc2c3c(cccc13)-c1ccccc1-2,n,u,n,n
